Results taken from PubChem BioAssay AID1974 (The Scripps Research Institute Molecular Screening Center, 2009).
About 3,200 (1.1%) of roughly 300,000 compounds were called active. The sample as a whole holds a higher share of actives than the screen did. Values without a mark were called inactive.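 How the source made its calls: active means inhibition above the campaign mean inhibition plus 3 SD (cut at about 35% in these data); inactive means the rest.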

target: Glutathione S-transferase omega-1 (Homo sapiens) (UniProt P78417); test: human GSTO1 enzyme inhibition – biochemical, fluorescence polarization, counter-screen for RBBP9 inhibitor project, primary screen (AID 1974); conditions: recombinant GSTO1, activity-based probe fluorescence polarization; at 5.96 µM; active compounds read high;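 further: 0% = GSTO1-1 with DMSO and 100% = wells lacking GSTO1-1 enzyme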
Sequence (P78417 whole entry, looked up): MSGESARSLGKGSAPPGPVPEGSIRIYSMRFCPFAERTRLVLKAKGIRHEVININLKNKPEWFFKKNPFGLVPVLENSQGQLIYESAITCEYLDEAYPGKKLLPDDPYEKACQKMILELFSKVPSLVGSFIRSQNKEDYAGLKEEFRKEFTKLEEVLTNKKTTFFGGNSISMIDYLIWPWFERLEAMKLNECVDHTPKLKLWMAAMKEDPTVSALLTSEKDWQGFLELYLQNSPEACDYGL

| SMILES | inhibition |
| --- | --- |
| CCN(C(=O)CSc1ncnc2c1cnn2-c1ccccc1)C1CCS(=O)(=O)C1 (centres undefined) | -42.3% |
| CC1(c2nnc(-c3ccncc3)o2)CC(c2cccnc2)=NO1 (centres undefined) | 7.77% |
| COCCNC(=O)Nc1ccc2nc(-c3ccco3)c(-c3ccco3)nc2c1 | 69.1% (active) |
| CCOC(=O)[C@H]1[C@H]2COc3ccc(Cl)cc3[C@@H]2N2C(=O)c3cc(C)ccc3NC(=O)[C@@]12C | 1.13% |
| CCOc1ccc(NC(=O)CCC(=O)N/N=C/c2ccc([N+](=O)[O-])s2)cc1 | 5.9% |
| CCOC(=O)N1CCN(C(=O)COc2ccc3oc4c(c3c2)CCCC4)CC1 | -0.52% |
| CCCNC(=O)c1c(N)n(-c2ccc(S(N)(=O)=O)cc2)c2nc3ccccc3nc12 | -3.18% |
| CCOC(=O)/C=C/c1ccc(C(F)(F)F)cc1S(=O)(=O)NC(C)(C)C | -1.78% |
| COc1ccc(OCCCC(=O)OC(C)C(=O)Nc2ccccc2[N+](=O)[O-])cc1 (centres undefined) | -0.91% |
| CN(C(=O)COC(=O)c1cc(-c2ccco2)nc2ccccc12)C1CCS(=O)(=O)C1 (centres undefined) | 66.1% (active) |
| O=C(NCCCN1CCCC1=O)c1ccc(S(=O)(=O)Nc2ccccc2)cc1 | 0.39% |
| CCOC(=O)c1ccccc1NC(=O)c1c(N)n(C)c(=O)[nH]c1=O | -3.83% |
| O=C(NCc1ccccn1)Nc1ccc(Cl)cc1 | -3.8% |
| CC(NC(=O)COC(=O)c1cc(=O)[nH]c2ccccc12)c1ccccc1 (centres undefined) | -7.45% |
| Cc1ccsc1/C=N/NC(=O)Cc1cc(=O)[nH][nH]1 | 37.2% (active) |
| Cc1ccc(Cn2nnc3c(=O)[nH]c(C4CCN(S(=O)(=O)/C=C/c5ccccc5)CC4)nc32)cc1 | -24.4% |
| CC(OC(=O)CCC(=O)c1ccccc1)C(=O)Nc1ccc(F)cc1 (centres undefined) | 3.4% |
| O=C(c1[nH]ncc1-c1ccc(Cl)cc1)C1CO1 (centres undefined) | 69.7% (active) |
| O=S(=O)(NCCS(=O)(=O)N1CCN(c2ccccc2)CC1)c1ccc(F)cc1 | -12.9% |
| O=C(NCC1CC1)c1onc(CSc2ccccc2)c1C(=O)NCC1CC1 | 4.37% |
| COc1ccc(CCNC(=O)COC(=O)C2CCCCC2)cc1 | 3.87% |
| CN(C)CCn1c2c(c(SCC(=O)NCc3ccccc3)nc1=O)CCC2 | 0.7% |
| CC1=CC(C)(C)Nc2ccc(OC(=O)CN3C(=O)C4CCCCC4C3=O)cc21 (centres undefined) | 48.4% (active) |

| SMILES | inhibition |
| --- | --- |
| O=C(CSc1cccc2cccnc12)N/N=C/c1cccnc1 | 36.6% (active) |
| CC(=O)N1CCN(C(=O)c2cc(-c3ccc(C)o3)nc3ccccc23)CC1 | 5.42% |
| Cc1cc(N2CCN(S(=O)(=O)c3ccc(C)c(C)c3)CC2)c2ccccc2n1 | -2.63% |
| O=C(Cc1ccc(Cl)cc1)NC(=S)Nc1ccccc1O | -0.02% |
| CN(CC(=O)Nc1cccc(F)c1)C(=O)C1CSC2(C)CCC(=O)N12 (centres undefined) | -10.9% |
| CSc1ccc(NC(=O)/C=C/C(=O)O)cc1 | 0.81% |
| COc1ccc(S(=O)(=O)NCCCc2ccccc2)cc1 | 6.84% |
| Cc1onc(C(=O)NN)c1-c1csc(COc2ccccc2)n1 | 10.4% |
| O=C1c2ccccc2C(=O)c2c1cccc2N1CCN(C/C=C/c2ccccc2)CC1 | 1.48% |
| O=C(c1cc2cc(Br)cc(Br)c2oc1=O)N1CCOCC1 | 5.88% |
| CCOc1ccc(/C=N/NC(=O)CSc2ccccn2)cc1O | 1.26% |
| CCC1(CC)Cc2ccccc2-c2nc(CCl)[nH]c(=O)c21 | 84.7% (active) |
| O=C(CCl)Nc1cccc(CP(=O)(c2ccccc2)c2ccccc2)c1 | 87.8% (active) |
| COc1ccc(Cc2nnc(SCC(=O)N(c3ccccc3)C(C)C)n(N)c2=O)cc1 | -0.68% |
| COc1ccc(S(=O)(=O)N2CCOCC2)cc1NC(=O)CSc1ncnc2ccccc12 | 38.4% (active) |
| CCOC(=O)C1=C(c2ccc(OC)cc2)C(=O)c2ccccc2C1=O | 40.5% (active) |
| O=C(CCCn1c(SCC(=O)c2ccccc2)nc2ccccc2c1=O)NCC1CCCO1 (centres undefined) | -0.93% |
| C[C@H]1CC[C@]2(O[C@@H](CCO)C[C@@H](O)[C@@H]2O)O1 | 1.91% |
| CCOC(=O)c1cc(NC(=O)c2cccnc2)ccn1 | 11.6% |
| C#CCOCCOCCOCCNc1nc(N2CCN(C(=O)Cn3cc(CCCCN)nn3)CC2)nc(N2CCN(C(=O)[C@H](CCCCN)n3cc(CCC(=O)O)nn3)CC2)n1 | 6.12% |
| CC1=C(N2CCN(c3ncccn3)CC2)CCC1=O | -2.06% |
| COc1ccc(Cl)cc1NC(=O)CN1CCN(C(=O)N2CCOCC2)CC1 | 1.76% |
| Cc1ccccc1Cn1c(=O)[nH]c2ccccc21 | 8.19% |

| SMILES | inhibition |
| --- | --- |
| Cc1ccc(S(=O)(=O)N2[C@@H](c3cccc(Cl)c3)C(C(=O)O)=CC[C@H]2c2ccc(Cl)c(Cl)c2)cc1 | -207% |
| CC(OC(=O)CCCOc1ccccc1)C(=O)Nc1ccc(Cl)cn1 (centres undefined) | -0.72% |
| Clc1ccc(C2=CSC3=Nc4cccc5cccc(c45)N23)cc1 | 58.2% (active) |
| COc1ccc(NC(=O)CSc2ncnc3[nH]ncc23)cc1 | 36.4% (active) |
| Cc1ccc2nc(NC(=O)CSc3nc(=O)n(CCCN(C)C)c4c3CCC4)sc2c1 | -12.3% |
| CC(=O)Nc1ccc(C(=O)Nc2cccc(S(=O)(=O)NC3=NCCC3)c2)cc1 | 0.43% |
| O=[N+]([O-])c1ccccc1NCc1ccc(Cl)cc1 | 1.08% |
| COc1ccc(NS(=O)(=O)c2ccc(C)c(C(=O)NNC(=O)c3csc(N4CCOCC4)n3)c2)cc1 | -5.75% |
| CCn1c(SC(C)C(=O)Nc2ccc(N3CCOCC3)cc2)nnc1-c1ccco1 (centres undefined) | -7.32% |
| COc1ccc(NC(=O)CSc2nc(C)cs2)cc1 | 4.13% |
| CC(Oc1cccc(Cl)c1)C(=O)Nc1ccc(S(=O)(=O)Nc2ncccn2)cc1 (centres undefined) | -7.06% |
| O=C(Cn1c(-c2ccccn2)nc2ccccc21)NCCN1CCOCC1 | 98.3% (active) |
| O=S(=O)(Nc1ccc(O)c2ccccc12)c1ccc(OC(F)(F)F)cc1 | 67.3% (active) |
| CC1(C)S[C@@H]2[C@H](N=CN3CCCCCC3)C(=O)N2[C@H]1C(=O)O | 1.77% |
| CC(C)(C)c1ccc(C(=O)NCCn2c(N)c(C#N)c3nc4ccccc4nc32)cc1 | 6.36% |
| O=C(CCl)NNc1cccc(Cl)n1 | 50.5% (active) |
| CCOC(=O)[C@H]1[C@H]2COc3ccc(OC)cc3[C@@H]2N2C(=O)c3ccc(F)cc3NC(=O)[C@@]12C | 8.55% |
| O=C(CSC(=S)N1CCOCC1)c1cc(Br)cc(Br)c1O | -51.7% |
| CCN1CCN(C(=O)N[C@@H](C(=O)N[C@@H]2C(=O)N3C(C(=O)O)=C(CSc4nnnn4C)CS[C@H]23)c2ccc(O)cc2)C(=O)C1=O | -2.08% |
| O=C(NCc1ccccc1Cl)C(=O)NCC1CCCN1S(=O)(=O)c1cccs1 (centres undefined) | 4.65% |
| Cc1ccc(CSCC(=O)N(C)CC(=O)Nc2ccc(C)cc2)cc1 | -11.5% |
| Cc1ccc(SCC2=NNC(=O)C2)cc1 | 42.2% (active) |
| Cc1c(C)n2c(SCC(=O)N3CCCC3)nnc2[nH]c1=O | 4.38% |

| SMILES | inhibition |
| --- | --- |
| COc1ccc(C(=O)NCC(=O)N/N=C/c2ccc([N+](=O)[O-])s2)cc1OC | 27.8% |
| O=C1Nc2c(Br)cc(Br)cc2C1(O)N1CCOCC1 (centres undefined) | 71.2% (active) |
| O=S(=O)(Nc1ccc(OC(F)(F)F)cc1)c1cccc2nonc12 | 10.2% |
| COc1ccc(CNC(=O)CNC(=O)c2sc3ccccc3c2Cl)cc1OC | -3.56% |
| Cc1ccc([N+](=O)[O-])cc1S(=O)(=O)N1CCCN(C)CC1 | 2.63% |
| O=[N+]([O-])c1ccc(Sc2n[nH]c(-c3ccco3)n2)nc1 | 5.75% |
| CCOc1ccc(S(=O)(=O)N2CCN(C(=S)NCC3CCCO3)CC2)cc1 (centres undefined) | 2.59% |
| COc1cc(/C=N/NC(=O)c2cc(-c3ccccc3C)nc3ccccc23)cc(OC)c1O | 3% |
| O=c1oc2ccccc2cc1-c1csc(Nc2ccc(O)cc2)n1 | 5.73% |
| O=C(NCCC1CCCCN1S(=O)(=O)c1ccc(Cl)cc1)C(=O)NCc1ccco1 (centres undefined) | -0.26% |
| C#CCOCCOCCOCCNc1nc(N2CCN(C(=O)CCCCCCCCCCNC(=O)[C@H](CCCCN)n3cc(C)nn3)CC2)nc(N2CCN(C(=O)CCCCCCCCCCNC(=O)[C@H](CO)n3cc(CCCSC)nn3)CC2)n1 | 4.17% |
| COC(=O)c1cc(CNC(=O)CC(C)c2ccccc2)ccc1OC (centres undefined) | 3.39% |
| COc1ccc2c(c1)OC(O)(C(F)(F)C(F)F)CC2=O (centres undefined) | 42% (active) |
| C#CCOCCOCCOCCNc1nc(N2CCN(C(=O)CCCCCCCCCCNC(=O)Cn3cc(CCCCCN)nn3)CC2)nc(N2CCN(C(=O)CCCCCCCCCCNC(=O)[C@H](CO)n3cc(CCCSC)nn3)CC2)n1 | 4.11% |
| CCCCN(C(=O)CCNC(=O)NC12CC3CC(CC(C3)C1)C2)c1c(N)n(CCCC)c(=O)[nH]c1=O | -0.02% |
| OCC[C@H]1C[C@H](O)[C@@H](O)[C@]2(Cc3ccccc3CO2)O1 | 2.49% |
| COc1cc(CC(=O)N/N=C/c2ccccc2)c([N+](=O)[O-])cc1OC | -0.51% |
| Cc1cc(OCC(=O)N(C)c2c(N)n(Cc3ccccc3)c(=O)[nH]c2=O)c(C(C)C)cc1Cl | 0.25% |
| CC(=O)c1c(C)[nH]c(C(=O)CN2C(=O)NC(C)(C)C2=O)c1C | -0.38% |
| CN1CCN(/N=C/c2ccc(-c3ccc([N+](=O)[O-])cc3)o2)CC1 | 3.62% |
